From PubChem BioAssay (NCATS)
Results filed as inconclusive are left out. Activity calls are given as the source filed them. The call rests on the fitted dose curve; in most records, active means well fitted inhibition curve with a large enough effect; inconclusive means small, poorly fitted or top-dose-only effect; inactive means flat fitted curve, though single readings scatter.

Columns and labels:
[1] = qHTS profiling for inhibitors of Plasmodium falciparum proliferation (AID 504749); further: nearly all actives have a fitted effect of over 60% in size;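 on activity, negative = inhibition: 0% = DMSO vehicle and full inhibition = artemisinin control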; conditions: P. falciparum in erythrocytes, SYBR Green DNA, 72 h
Procedure, shortened: (§1)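 In a 72 h erythrocytic culture (37 C, humidified, 5% CO2) at 2.5% hematocrit and 0.3% starting parasitemia, compounds were tested; SYBR Green I in detergent lysis buffer stained parasite DNA overnight.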

3D7 = assay: as above; conditions: P. falciparum in erythrocytes, SYBR Green DNA, 72 h; series mostly up to 28.7 µM
Procedure, shortened: as §1

7G8 = assay: as above; conditions: P. falciparum in erythrocytes, SYBR Green DNA, 72 h; series mostly up to 28.7 µM
Procedure, shortened: as §1

AS120 = assay: as above; conditions: P. falciparum in erythrocytes, SYBR Green DNA, 72 h; series mostly up to 28.7 µM
Procedure, shortened: as §1

ATS189 = assay: as above; conditions: P. falciparum in erythrocytes, SYBR Green DNA, 72 h; series mostly up to 28.7 µM
Procedure, shortened: as §1

C2A = assay: as above; conditions: P. falciparum in erythrocytes, SYBR Green DNA, 72 h; series mostly up to 28.7 µM
Procedure, shortened: as §1

CP185 = assay: as above; conditions: P. falciparum in erythrocytes, SYBR Green DNA, 72 h; series mostly up to 28.7 µM
Procedure, shortened: as §1

CP192 = assay: as above; conditions: P. falciparum in erythrocytes, SYBR Green DNA, 72 h; series mostly up to 28.7 µM
Procedure, shortened: as §1

CP201 = assay: as above; conditions: P. falciparum in erythrocytes, SYBR Green DNA, 72 h; series mostly up to 28.7 µM
Procedure, shortened: as §1

CP211 = assay: as above; conditions: P. falciparum in erythrocytes, SYBR Green DNA, 72 h; series mostly up to 28.7 µM
Procedure, shortened: as §1

CP215 = assay: as above; conditions: P. falciparum in erythrocytes, SYBR Green DNA, 72 h; series mostly up to 28.7 µM
Procedure, shortened: as §1

AA1029 = assay: as above; conditions: P. falciparum in erythrocytes, SYBR Green DNA, 72 h; series mostly up to 28.7 µM
Procedure, shortened: as §1

ATS95 = assay: as above; conditions: P. falciparum in erythrocytes, SYBR Green DNA, 72 h; series mostly up to 28.7 µM
Procedure, shortened: as §1

CP191 = assay: as above; conditions: P. falciparum in erythrocytes, SYBR Green DNA, 72 h; series mostly up to 28.7 µM
Procedure, shortened: as §1

CP194 = assay: as above; conditions: P. falciparum in erythrocytes, SYBR Green DNA, 72 h; series mostly up to 28.7 µM
Procedure, shortened: as §1

CP217 = assay: as above; conditions: P. falciparum in erythrocytes, SYBR Green DNA, 72 h; series mostly up to 28.7 µM
Procedure, shortened: as §1

CP203 = assay: as above; conditions: P. falciparum in erythrocytes, SYBR Green DNA, 72 h; series mostly up to 28.7 µM
Procedure, shortened: as §1

[2] = at 28.7 µM (top of the series), parasite line B
[3] = at 28.7 µM (top of the series), parasite line A
Potency means the concentration at half of the fitted maximal effect.

CN1CCC[C@@H]1CCO[C@](C)(c1ccccc1)c1ccc(Cl)cc1
inactive: activity, negative = inhibition [1, 2] -15.8% | Potency (3D7) | Potency (AS120) | Potency (ATS189) | Potency (C2A) | Potency (CP185) | Potency (CP192) | Potency (CP201) | Potency (CP211) | Potency (CP215)
active: Potency (7G8) 10 µM

COc1ccc(C(Cl)=C(c2ccc(OC)cc2)c2ccc(OC)cc2)cc1
active: Potency ([1]; parasite line A) 3.98 µM | Potency ([1]; parasite line B) 3.98 µM | Potency (AA1029) 6.31 µM | Potency (AS120) 3.55 µM | Potency (ATS189) 2.82 µM | Potency (ATS95) 11.2 µM | Potency (C2A) 3.98 µM | Potency (CP191) 12.6 µM | Potency (CP217) 11.2 µM
inactive: Potency (CP192) | Potency (CP194) | Potency (CP201) | Potency (CP211) | Potency (CP215)

CCNC(=O)/C=C/c1cccc(Br)c1
inactive: activity, negative = inhibition [1, 2] -15.2% | Potency (3D7) | Potency (7G8) | Potency (AA1029) | Potency (AS120) | Potency (ATS95) | Potency (C2A) | Potency (CP185) | Potency (CP192) | Potency (CP194) | Potency (CP201) | Potency (CP203) | Potency (CP211) | Potency (CP215) | Potency (CP217)

CCCN(CCc1cccs1)[C@H]1CCc2c(O)cccc2C1
active: Potency ([1]; parasite line B) 4.47 µM | Potency (3D7) 14.1 µM | Potency (7G8) 1 µM | Potency (AA1029) 5.01 µM | Potency (AS120) 7.08 µM | Potency (ATS189) 7.94 µM | Potency (ATS95) 7.94 µM | Potency (C2A) 11.2 µM | Potency (CP185) 11.2 µM | Potency (CP191) 10 µM | Potency (CP194) 13.5 µM | Potency (CP203) 6.75 µM | Potency (CP211) 10.7 µM | Potency (CP215) 15.1 µM | Potency (CP217) 11.2 µM

CO[C@]12C[C@@H](COC(=O)c3cncc(Br)c3)CN(C)[C@@H]1Cc1cn(C)c3cccc2c13
inactive: activity, negative = inhibition [1, 3] -17.9% | Potency (3D7) | Potency (CP185) | Potency (CP192) | Potency (CP194) | Potency (CP201) | Potency (CP211) | Potency (CP217)

CN(C)C(=O)Nc1ccc(Cl)c(Cl)c1
inactive: activity, negative = inhibition [1, 3] -1.54% | activity, negative = inhibition [1, 2] -6.86% | Potency (ATS189) | Potency (ATS95) | Potency (CP185) | Potency (CP192)

CC[N+](C)(CC)CCOC(=O)C(O)(c1ccccc1)C1CCCCC1 (stereo not given)
inactive: activity, negative = inhibition [1, 3] -48% | Potency (AA1029) | Potency (AS120) | Potency (ATS189) | Potency (ATS95) | Potency (C2A) | Potency (CP191) | Potency (CP192) | Potency (CP194) | Potency (CP201) | Potency (CP203) | Potency (CP215) | Potency (CP217)

CN1CCN(C2=Nc3ccccc3Sc3ccc(Cl)cc32)CC1
inactive: activity, negative = inhibition [1, 3] -8.05% | activity, negative = inhibition [1, 2] -25.1% | Potency (ATS189) | Potency (C2A) | Potency (CP185) | Potency (CP192) | Potency (CP211)

CC(=O)O[C@]1(C(C)=O)CC[C@H]2[C@@H]3C=C(Cl)C4=CC(=O)CC[C@]4(C)[C@H]3CC[C@@]21C
active: Potency ([1]; parasite line A) 12.6 µM | Potency (7G8) 11.2 µM | Potency (AA1029) 11.2 µM | Potency (AS120) 11.2 µM

CCCCCCCCCCCCOCCOCCOCCOCCOCCOCCOCCOCCOCCO
inactive: activity, negative = inhibition [1, 2] -26% | Potency (AA1029) | Potency (CP192) | Potency (CP194) | Potency (CP201) | Potency (CP203) | Potency (CP211) | Potency (CP215)
active: Potency (7G8) 12.6 µM

NC1CCN(c2nc3c(cc2F)c(=O)c(C(=O)O)cn3-c2ccc(F)cc2F)C1 (stereo not given)
inactive: Potency (ATS189) | Potency (CP192)

CN(CCCN1c2ccccc2CCc2ccccc21)CC(=O)c1ccc(Cl)cc1
inactive: Potency (C2A) | Potency (CP192) | Potency (CP201)
active: Potency (7G8) 1.41 µM | Potency (AA1029) 7.94 µM | Potency (AS120) 12.6 µM | Potency (ATS95) 10 µM | Potency (CP217) 11.2 µM

CC(C)(C)NC[C@H](O)COc1nsnc1N1CCOCC1
active: Potency (3D7) 6.31 µM | Potency (7G8) 0.631 µM | Potency (ATS189) 5.62 µM | Potency (CP191) 7.08 µM
inactive: Potency (CP201)

O=S(c1cc(Cl)cc(Cl)c1O)c1cc(Cl)cc(Cl)c1O
active: Potency (CP191) 17.8 µM
inactive: Potency (7G8)

CN(C)CCOC(c1ccc(Cl)cc1)c1ccccn1 (stereo not given)
inactive: activity, negative = inhibition [1, 3] 5.62% | Potency (3D7) | Potency (C2A) | Potency (CP192) | Potency (CP211) | Potency (CP215)

Cc1ccc2c(Br)cc(Br)c(O)c2n1
active: Potency ([1]; parasite line B) 12.6 µM | Potency (7G8) 7.08 µM | Potency (AS120) 8.91 µM | Potency (CP185) 10 µM | Potency (CP194) 13.5 µM | Potency (CP211) 15.1 µM | Potency (CP215) 9.53 µM | Potency (CP217) 10 µM

COc1ccc(C(=O)c2ccccc2O)c(O)c1
active: Potency (7G8) 3.16 µM | Potency (AS120) 3.98 µM
inactive: activity, negative = inhibition ([1]; at 12.8 µM (top of the series), parasite line A) -29.2% | Potency (3D7) | Potency (AA1029) | Potency (ATS189) | Potency (ATS95) | Potency (C2A) | Potency (CP185) | Potency (CP192) | Potency (CP194) | Potency (CP201) | Potency (CP203) | Potency (CP211)

CN1CCc2cccc3c2[C@H]1Cc1ccc(O)c(O)c1-3
active: Potency (3D7) 7.94 µM | Potency (7G8) 2.24 µM | Potency (AA1029) 8.91 µM | Potency (AS120) 7.94 µM | Potency (ATS95) 8.91 µM

CCN(CC)CCOc1ccc2c(c1)C(=O)c1cc(OCCN(CC)CC)ccc1-2
active: Potency (7G8) 7.94 µM | Potency (ATS189) 11.2 µM | Potency (C2A) 10 µM | Potency (CP185) 12.6 µM

C[N+]1(C)CCC(=C(c2ccccc2)c2ccccc2)CC1
inactive: Potency (AA1029) | Potency (AS120) | Potency (ATS189) | Potency (ATS95) | Potency (C2A) | Potency (CP185) | Potency (CP194) | Potency (CP201) | Potency (CP211) | Potency (CP215) | Potency (CP217)

COc1cc(N)c(Cl)cc1C(=O)NC1CCN(Cc2ccccc2)CC1
inactive: activity, negative = inhibition ([1]; at 12.8 µM (top of the series), parasite line B) -11.7% | Potency (3D7) | Potency (AA1029) | Potency (AS120) | Potency (ATS189) | Potency (ATS95) | Potency (C2A) | Potency (CP185) | Potency (CP192) | Potency (CP194) | Potency (CP201) | Potency (CP203) | Potency (CP211) | Potency (CP215) | Potency (CP217)

O=C(CN1CCN(Cc2ccc3c(c2)OCO3)CC1)N1c2ccccc2Sc2ccccc21
active: Potency (7G8) 7.94 µM | Potency (AS120) 10 µM | Potency (ATS189) 8.91 µM | Potency (C2A) 11.2 µM | Potency (CP217) 11.2 µM
inactive: Potency (CP192) | Potency (CP201)

OC(C#CCN1CCCC1)(c1ccccc1)c1ccccc1
inactive: activity, negative = inhibition [1, 2] -24.9% | Potency (3D7) | Potency (C2A) | Potency (CP191) | Potency (CP201)
active: Potency (7G8) 11.2 µM | Potency (CP203) 15.1 µM

Oc1c(Cl)cc(Cl)c(Cl)c1Cc1c(O)c(Cl)cc(Cl)c1Cl
active: Potency ([1]; parasite line A) 11.2 µM | Potency (7G8) 4.47 µM | Potency (AS120) 11.2 µM | Potency (CP191) 8.91 µM | Potency (CP194) 10.7 µM | Potency (CP201) 10.7 µM | Potency (CP211) 12 µM | Potency (CP215) 7.57 µM | Potency (CP217) 8.91 µM
